Only some compounds are listed: those with a hit (about 7.3% of all), similar ones and a draw of the others.
Vaccinia mCherry: qHTS for Stage-Specific Inhibitors of Vaccinia Orthopoxvirus: mCherry Reporter Primary qHTS; Potency, µM (top dose mostly 36.5 µM), for inactives: top-dose activity change, negative = inhibition, usual class: inhibitors; Vaccinia virus mCherry reporter infection, fluorescence; hit rate 0.63% among 310,000; calls by dose curve; tested in A549 cells; note: potency is the fitted concentration of half-maximal effect; nearly all actives have a fitted effect of over 35% in size
Vaccinia Venus: qHTS for Stage-Specific Inhibitors of Vaccinia Orthopoxvirus: Venus Reporter Primary qHTS | Vaccinia virus Venus reporter expression, fluorescence | Potency, µM (series often up to 36.5 µM), inactives show at the highest dose activity change, negative = inhibition, usual class: inhibitors | hit rate 0.46% among 330,000; calls by dose curve; tested in A549 cells; note: potency is the fitted concentration of half-maximal effect; nearly all actives have a fitted effect of over 30% in size
HCMV antiviral: qHTS Assay for inhibitors of the human cytomegalovirus (HCMV) | HFF cells, HCMV-luciferase reporter, 72 h; stronger effect = lower value | activity change, negative = inhibition, % at 57.5 µM | hit rate 4.5% among 410,000 | AID 1259415, 2018; in the data active = activity change below about -60%; inconclusive = no clear call, values can overlap the other calls; inactive = above about -39%
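After 16 h attachment at 37C, HFF cells received test compound and HCMV-luciferase (1 PFU/cell); reporter luminescence read 72 h later, data normalized against buffer-only and known inhibitor Salinomycin.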
HCV inhibitor: qHTS Assay for Inhibitors of Hepatitis C Virus (HCV) | Huh7.5.1 HCVcc-Cre infection, luciferase reporter, 44 h | Potency, µM (top dose mostly 41.8 µM), for the others: at the highest dose activity change, negative = inhibition, most hits filed as inhibitors | hit rate 3.4% among 340,000; active = well fitted inhibition curve with a large enough effect; inconclusive = small, poorly fitted or top-dose-only effect, or another doubt; inactive = no such curve, though single readings can be large or run the other way; note: potency is the fitted concentration of half-maximal effect
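Luciferase read-out (15 sec integration) after a 15 min room-temperature substrate step quantifies HCVcc-Cre infection. Cells, 1,000 per well, had compound added 4 h post-plating, then virus at ~0.5 moi, and were cultured 44 h.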
FMDV inh: High Throughput Screening for Foot and Mouth Disease Virus Antivirals; AID 1159524, 2015; hit rate 1.2% among 410,000; FMDV antiviral cell-based qHTS; Potency, µM (series often up to 57.9 µM), for the others: at the highest dose activity change, negative = inhibition, usual class: inhibitors; calls by dose curve; tested in HEK293T cells; note: read-out not given here; potency is the fitted concentration of half-maximal effect; nearly all actives have a fitted effect of over 45% in size
* marks the source's active call; other numbers are inactive results; i = inactive; ? = inconclusive; · = no result shown; ! = not active in a repeat; [ ] = another dose, or the depositor's remark. % is set by controls: 0 for no effect and ±100 for the full control effect.

SMILES	Vaccinia mCherry	Vaccinia Venus	HCMV antiviral	HCV inhibitor	FMDV inh
CC(NCC(=O)Nc1cc(S(=O)(=O)N2CCCCCC2)ccc1Cl)c1ccccc1 (configuration not stated)	·	·	-26.8	12.6µM*	?
CCOCC(=O)Nc1c(C(=O)Nc2ccc3c(c2)OCCO3)oc2ccccc12	?	-15.6%	-95.8*	?	23.6%
Cc1cc(C)n2cc(CSc3nnnn3-c3ccccc3)nc2n1	·	·	-70.9*	13.2%	-18.1%
Cc1ccc(NC(=O)CSc2nc(=O)n(CCN3CCOCC3)c3c2CCC3)c(C)c1	-4.5%[7.34 µM]	-5.3%[7.34 µM]	5.4	·	-14.1%
CCOc1ccccc1C1NC(=O)NC(C)=C1C(=O)OC1CCCC1C (configuration not stated)	·	-25.4%	-68.1*	2.7%	-23.4%
O=C(NCCCN1CCOCC1)c1ccc(Sc2cccc(Cl)c2)c([N+](=O)[O-])c1	?	-18.1%	?	11.2µM*	?
COc1cc2ccccc2cc1C(=O)N(CCN(C)C)c1nc2ccc(C)cc2s1	-5.0%	-24.5%	-7.7	6.31µM*	-15.3%
CCN1CCN(Cc2ccc(NC(=O)c3cc(NC(=O)c4cncc(-c5cccs5)c4)cc(OC)c3)cc2C(F)(F)F)CC1	?	?	-101.7*	?	-21.2%
Cc1ccc(-n2nc(CO)c(C(=O)NC(C)CCCc3ccccc3)n2)cc1C (configuration not stated)	5.7%	0.8%	?	·	-21.4%
CCC(=N\NC(=O)COc1ccccc1OC)/C(CC)=N/NC(=O)COc1ccccc1OC	·	·	3.6	?	?
COc1ccccc1-c1cncnc1NCCN1CCOCC1	10.4%	14.6%	·	·	1.6%
CC[C@]12c3[nH]c4ccc(Cl)cc4c3CCN1C(=O)[C@@H](CC(=O)NCCN1CCOCC1)C[C@@H]2C(=O)N1CCN(C(=O)c2ccco2)CC1	-24.4%	-6.3%	-28.4	-1.1%	-19.3%
Cn1c(=O)c2c(nc(SCC(=O)c3cccs3)n2Cc2ccc(F)cc2)n(C)c1=O	-15.7%	-11.8%	-29.4	5.01µM*	20.0%
CCc1ccc(C(O)(CC)C(CN2CCOCC2)c2ccccc2)cc1 (configuration not stated)	-15.7%	1.2%	-62.8*	-28.4%	?
O=C(CN1CCC(c2nc3ccccc3s2)CC1)NCc1cccs1	-29.1%	?	-94.5*	3.16µM*	15.8µM*
CCCn1c(C)cc(C(=O)COc2ccc(C)nc2[N+](=O)[O-])c1C	-10.6%	-5.9%	-89.0*	-27.5%	0.0%
Cc1ccc(NC(=O)C2CC(=O)N(c3ccccc3Cl)C2)cc1S(=O)(=O)N1CCOCC1 (configuration not stated)	-14.2%	-16.1%	0.0	?	?
COc1ccccc1OCC(=O)N/N=C/c1cccc2cccnc12	?	-30.0%	-4.3	10.1%	-10.3%
Cc1sc(NC(=O)c2ccco2)nc1-c1ccccc1	·	-16.8%	45.1	14.1µM*	-19.1%
CC(C)c1ccc(NC(=O)C2CCCN(S(=O)(=O)c3cccc4cccnc34)C2)cc1 (configuration not stated)	-1.6%	-19.2%	-5.6	·	?
O=S(=O)(Nc1cccc(-c2cn3cccnc3n2)c1)c1ccccc1	-7.0%	-13.4%	-8.3	0.5%	-11.6%
CCCCN(CC)CCNC(=O)CCC(=O)Nc1ccc2nc(N3CCN(C)CC3)cc(C)c2c1	?	-14.7%	0.0	-15.7%	-17.6%
CCNC(=O)/C(C#N)=C/c1c(N(Cc2ccccc2)Cc2ccccc2)nc2ccccn2c1=O	-23.3%	?	?	11.2µM*	-24.7%
Cc1cccn2cc(-c3ccc4c(c3)NC(=O)CO4)nc12	i	-14.7%	2.8	-18.9%	26.2%
O=C(NCCc1ccccc1)c1ccc(NC(=O)C2CCC2)cc1	-4.8%	-10.3%	51.5	0.631µM*	64.9%
SMILES	Vaccinia mCherry	Vaccinia Venus	HCMV antiviral	HCV inhibitor	FMDV inh
Cn1c(=O)c2c(nc(Br)n2CC(=O)c2cccs2)n(C)c1=O	·	-27.5%	17.6	-11.3%	?
COc1ccc(-c2cc(NC=O)c3ncc(-c4cccc(C(=O)NCCN(C)C)c4)n3c2)cn1	i	-11.1%	-62.6*	·	0.3%
Cc1ccc(NC(=O)N2N=C(c3ccc(F)cc3)CC2c2ccc(F)cc2)cc1 (configuration not stated)	?	-20.4%	-23.8	15.1%	-22.8%
COc1ccccc1-c1csc(C(O)(c2ccccc2)C(F)(F)F)n1 (configuration not stated)	-12.8%	-9.1%	1.2	·	-10.7%
O=C(N/N=C/c1cccc2nccnc12)c1ccccc1O	-11.8%	-9.2%	10.5	9.1%	1.5%
CCC(=O)Oc1ccc(C(=O)Nc2ccc3c(c2)OCO3)cc1	-3.4%	4.2%	-102.8*	13.6%	-1.0%
Fc1ccccc1COc1ccc2ccccc2c1CNc1nn[nH]n1	i	-9.6%	-25.5	-2.3%	-8.5%
C/C(=N\Nc1nc(C)cc(-c2ccccc2)n1)c1ccc(C)o1	?	-20.2%	-63.3*	?	?
O=C(CN(Cc1ccc(F)cc1)C(=O)CNS(=O)(=O)c1ccc(Cl)cc1)NCC1CCCO1 (configuration not stated)	-16.2%	-14.1%	-18.5	7.0%	4.6%
CC(C)c1nn2c(=O)cc(COC(=O)C3CCCCC3)nc2s1	1.1%	5.4%	-5.9	·	23.6%
Cc1ccc2c(Cl)cc(Cl)c(OCC(=O)Nc3cccc(S(=O)(=O)N(C)C)c3)c2n1	-26.7%	-3.1%	28.3	?	?
COCc1cc(CN2CCN(C)CC2)c(O)c2ncccc12	·	·	?	?	-9.0%
Cc1ccc(Cc2c(-c3ccc(C#N)cc3)nc3c4ccccc4ccn23)cc1	5.3%	4.7%	22.1	·	38.5%
COc1ccccc1N1CCN(CCCNC(=O)c2cnn(-c3ccccc3)c2C2CCN(C(=O)OC(C)(C)C)CC2)CC1	-25.8%	-26.6%	?	·	-8.3%
O=C(NCc1ccco1)c1ccc(N2CCCCC2)c([N+](=O)[O-])c1	i	-12.6%	-14.2	?	43.2%
COc1cccc(/C=C/c2cnc3ccccc3n2)c1OC	-22.6%	51.7%	·	·	·
CC(C)Cn1c(N)c(C(=O)CSc2ccc3c(c2)OCCO3)c(=O)n(C)c1=O	·	·	-94.3*	2µM*	11.2µM*
S=C(NCc1cccs1)Nc1cccc2ccccc12	-10.1%	-9.7%	-8.0	-17.5%	54.9%
CCOC(=O)c1sc2nccc(N(C)C)c2c1N=CNOCc1ccccc1	-26.9%	-13.7%	10.6	7.94µM*	-13.9%
CC(=O)N1CCCc2cc(S(=O)(=O)N3CCCC(C(=O)NCc4ccc(C)cc4)C3)ccc21 (configuration not stated)	-14.2%	-15.0%	-72.4*!	?	?
Cc1noc(C)c1C(=O)N1CCC2(CCCN(CC(C)C)C2)CC1	·	·	·	·	-1.9%
COc1cc(N(C)C)c(OC)cc1/C=C1\Cc2ccccc2C1=O	i	-6.3%	·	·	·
CN(C)N(C(=O)c1cc(-c2cccs2)nn1-c1ccccc1)C1CCS(=O)(=O)C1 (configuration not stated)	·	·	-29.2	-22.4%	-26.3%
